Data reported in PubChem BioAssay AID1159580 (chemical genetic matrix, 2015).
The campaign covered roughly 5,500 compounds. About 2,000 (36%) were called active. Inconclusive results (about 18%) are left out. No stated cut-off is given here; in the data, active means normalized growth mostly below about 0.91 (no sharp cut-off); inconclusive means no clear call, values can overlap the other calls; inactive means mostly above about 0.92. This is one part of the list.

Experiment: chemical genetic growth profiling, strain panel (AID 1159580);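 further: tested at 20 µM; growth read once vehicle control cultures reached saturation at 30 °C; 1 = growth at the plate median or of vehicle wells; lower values mean less growth of the strain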
Settings: S. cerevisiae deletion strains, growth OD

Measured: normalized growth

COc1cc(O)c(C(C)=O)c(O)c1
inactive: locus YHR030C, strain SLT2, hits give low values 1.05 | locus YHR079C, strain IRE1, hits give low values 1.03 | locus YJL095W, strain BCK1, hits give low values 0.989 | locus YJR066W, strain TOR1, hits give low values 0.979 | locus YLR113W, strain HOG1, hits give low values 0.935 | locus YNL183C, strain NPR1, hits give low values 0.925 | locus YOR231W, strain MKK1, hits give low values 1.04 | locus YPL256C, strain CLN2, hits give low values 0.992
